For 61 molecules, inhibition results are on record in PubChem BioAssay AID624330 (Southern Research Specialized Biocontainment Screening …, 2012).

In all, about 340,000 compounds went through this assay and about 2,100 (0.62%) were called active. A selection follows. Measured potencies and affinities stand elsewhere. A number with no mark means an inactive call.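 How the source made its calls: active means first-screen hits whose inhibition reached a set limit at any dose in the follow-up dose series; inconclusive means inhibition above the set first-screen limit but never retested; inactive means the rest.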

The target of the test is Rac GTPase-activating protein 1 (Homo sapiens) (UniProt Q9H0H5). Put plainly: blockers of MgcRacGAP-driven Rac1 GTP hydrolysis – biochemical, ADP Hunter fluorescence, primary and confirmatory, confirmation (AID 624330).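 Further: fluorescence reports GDP produced by GAP-driven GTP hydrolysis.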 Particulars: MgcRacGAP-stimulated Rac1 GTP hydrolysis, at 30 µM, stronger effect = higher value, GST-tagged Rac1 F28L mutant substrate.
Sequence of Rac GTPase-activating protein 1 (Homo sapiens) (Q9H0H5 whole entry, looked up): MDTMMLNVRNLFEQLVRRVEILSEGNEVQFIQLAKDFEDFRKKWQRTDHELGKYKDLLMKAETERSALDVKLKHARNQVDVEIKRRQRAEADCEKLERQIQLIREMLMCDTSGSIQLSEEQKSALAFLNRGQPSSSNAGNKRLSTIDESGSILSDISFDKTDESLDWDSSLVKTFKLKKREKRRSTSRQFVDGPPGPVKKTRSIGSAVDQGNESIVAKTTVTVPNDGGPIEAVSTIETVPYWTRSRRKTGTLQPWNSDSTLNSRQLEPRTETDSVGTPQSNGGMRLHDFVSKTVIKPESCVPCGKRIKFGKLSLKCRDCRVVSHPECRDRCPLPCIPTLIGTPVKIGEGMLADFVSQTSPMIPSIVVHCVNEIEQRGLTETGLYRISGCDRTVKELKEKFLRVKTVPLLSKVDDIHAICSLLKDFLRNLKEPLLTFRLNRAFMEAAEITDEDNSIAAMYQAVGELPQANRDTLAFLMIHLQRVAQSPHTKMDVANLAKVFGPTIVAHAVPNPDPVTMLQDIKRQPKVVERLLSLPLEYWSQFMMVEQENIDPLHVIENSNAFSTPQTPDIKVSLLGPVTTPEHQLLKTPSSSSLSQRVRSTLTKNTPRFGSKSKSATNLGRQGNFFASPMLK
Usually inhibition stands for the relative decrease from the control value, in per cent. On to `CN(CC(=O)Nc1c(Cl)cccc1Cl)C(=O)Cc1ccc2c(c1)CCC2`, for which the inhibition was 4.3%.
The result for `CC[n+]1c(/C=C/c2ccc(OC(C)=O)c(OC)c2)ccc2ccccc21` reads 27%; that for `COc1ccc(/C=C/c2ccc3ccccc3[n+]2C)cc1OC`, -0.83%.
The result for `Cc1ccc(N/C=C/C(=O)c2cccs2)cc1` reads 1.9%; that for `O=C(/C=C/Nc1ccc(F)cc1)c1cccs1`, 8.26%; that for `COc1ccc(C)cc1N(CC(=O)Nc1cccnc1)S(=O)(=O)c1ccc(C)cc1`, 3.72%.
The result for `O=C(CCSc1nnc(-c2ccco2)o1)Nc1ccc(Cl)cc1` reads 5.12%; that for `Cc1ccc(S(=O)(=O)N2CCOCC2)cc1C(=O)NC1CCCC1`, 6.35%; that for `COC(=O)c1cccc(/C=N/NC(N)=S)c1O`, 14.2%.
As to `NC(=S)N/N=C/c1ccccc1O`, the inhibition was 10.3%.
Regarding `COc1ccc(N(C(C)=O)S(=O)(=O)c2cc(OC)ccc2OC)cc1`, the inhibition was 12.7%.
The result for `COc1ccc(N2CCN(c3ccc(N)cc3C#N)CC2)cc1` reads 27.6%; that for `COc1cccc(N2CCN(c3ncccn3)CC2)c1`, 5.71%; that for `COc1ccnc(N2CCN(c3ccccc3)CC2)c1C#N`, 8.98%.
The result for `COc1ccc(C(=O)N2CCN(c3ncccn3)CC2)cc1` reads 0.88%; that for `COc1ccc(C(=O)NCC(=O)OCc2ccc(Br)cc2)cc1`, 11.1%; that for `CC(c1nccs1)N(C)C(=O)CCc1nnc(Cc2c[nH]c3ccccc23)o1` (stereo unspecified), 11.5%.
The result for `COC(=O)C1=C(C)N(CC2CCCO2)C(=O)C1` (stereo unspecified) reads 4.38%.
On to `O=C1/C(=C/c2ccc(O)cc2)SC(=S)N1CC1CCCO1` (stereo unspecified), for which the inhibition is 31.1%.
As for `O=C(N/N=C/c1ccc(-c2ccccc2C(=O)O)o1)c1cccs1`, the inhibition is 11.8%.
The result for `COc1ccc(-c2noc(-c3ccccc3C(=O)NCc3ccco3)n2)cc1` reads 8.25%; that for `CCCNC(=O)CN1CCN(c2cc3ccccc3c(Cl)n2)CC1`, 4.31%; that for `Cc1cccc(Oc2nc(-c3ccccn3)nc3ccccc23)c1`, 11.2%.
The result for `CC(=O)Nc1ccc(Oc2nc(C(F)(F)F)nc3ccccc23)cc1` reads 11.9%.
The result for `CC(C)(C)S(=O)(=O)N1C[C@@H]2CC/C=C\C/C(c3ccccc3)=C\2[C@H]1CCO` reads 6.06%.
With `C=C1CCN([C@@H](CC(C)C)C(=O)NCc2ccc(OC)cc2)S(=O)(=O)c2ccccc21`, the inhibition is 13.2%.
`COc1ccc2ccccc2c1C1NC(=O)NC(C)=C1[N+](=O)[O-]` (stereo unspecified): the inhibition is 1.63%.
The result for `C[n+]1c(/C=C/c2ccc3c(c2)OCO3)ccc2ccccc21` reads -4.73%; that for `CCN(CC)c1ccc(/C=C/c2ccc3ccc(OC)cc3[n+]2CC)cc1`, 12.8%.
The result for `CN(CCCS(=O)(=O)[O-])c1ccc(/C=C/c2ccc3ccccc3[n+]2C)cc1` reads 9.16%; that for `CC[n+]1c(/C=C/C=C/N(C(C)=O)c2ccccc2)sc2ccccc21`, 23.1%; that for `CN(C)c1ccc(/C=C/c2nc3ccccc3s2)cc1`, 13.3%.
As for `CC[n+]1c(/C=C/c2ccc(OC)c(OC)c2)ccc2ccccc21`, the inhibition is 11.3%.
Consider `COc1ccccc1N1CCN(C(=O)C(=O)c2cn(CC(=O)N3CCCCCC3)c3ccccc23)CC1`, for which the inhibition is 4.2%.
Consider `Cc1ccc2oc(=O)c3cnn(CC(=O)N(CCCN4CCOCC4)Cc4ccco4)c3c2c1`, for which the inhibition is 5.12%.
The result for `CCCN(CCC)CCNC(=O)CCC(=O)Nc1ccc2nc(N3CCN(C)CC3)cc(C)c2c1` reads 26.7%.
`CCCCNC(=O)CCC(=O)Nc1ccc2nc(N3CCN(C)CC3)cc(C)c2c1`: the inhibition is 11.9%.
The result for `CCN(C(=O)CN1C(=O)c2ccc([N+](=O)[O-])cc2C1=O)C1CCCCC1` reads -1.26%.
The result for `COc1cccc(OCC(O)CNC2CCCC2)c1` (stereo unspecified) reads -1.44%; that for `CCC(CC)CN1C(Nc2ccccc2)=NC[C@@H]1C`, 1.3%; that for `C=CCc1cc(/C=C2/NC(=O)N(CC(=O)OC)C2=O)cc(OC)c1O`, 10.1%.
The result for `O=C(CSc1nc(C2CCCCC2)n(-c2ccccc2)n1)NCC(F)(F)F` reads 8.72%.
In the case of `NC(=O)NC(=O)CSc1nc(C2CCCCC2)n(-c2ccccc2)n1`, the inhibition is 3.47%.
The result for `O=C(Nc1nccs1)C1CC(=O)N(CCc2ccc(F)cc2)C1` (stereo unspecified) reads 6.31%.
The result for `Nc1nonc1-n1nnc(C(=O)N/N=C/c2cccc(Cl)c2)c1CN1CCCCCC1` reads 3.77%; that for `C=CCOC1COC2C(OCC=C)COC12` (stereo unspecified), 3.53%; that for `CC(=O)NCCOc1cccc2ccccc12`, -4.94%.
The result for `Cc1ccc(OCCCCNC(C)c2ccccc2)c(C)c1` (stereo unspecified) reads 28.7%; that for `c1ccc(CCNCCOc2ccccc2)cc1`, 17.6%.
With `COc1ccc(OCCCNCCc2ccccc2)cc1`, the inhibition was 4.94%.
The result for `Cc1ccc(S(=O)(=O)N2CC=C(C(=O)NCc3ccccc3)CC2)cc1` reads 6.07%; that for `CC(=O)c1ccc(NC(=O)C[n+]2ccccc2)cc1`, 10.2%; that for `CCOc1ccc(CCNC(=O)COC(=O)c2cc(OC)c(OC)cc2[N+](=O)[O-])cc1OCC`, -1.41%.
The result for `Cc1ccc(NC(=O)CN(C)Cc2nc3ccccc3c(=O)[nH]2)c(Br)c1` reads 4.68%; that for `COCCCNc1nc2cc(OC)c(OC)cc2c2nc(-c3ccccc3)nn12`, 2.71%; that for `CCOc1cc2nc(-c3ccc(OC)c(OC)c3)nc(NCCCN3CCOCC3)c2cc1OC`, 18.4%.
The result for `COCCNc1nc(=S)[nH]c2cc(OC)c(OC)cc12` reads 15.3%; that for `CCOCCCNCc1ccc(OC)c(OC)c1`, 13.9%.
`CCCCn1c(N)c(N(CC(C)C)C(=O)CCNC(=O)c2ccccc2Cl)c(=O)[nH]c1=O`: the inhibition was 6.4%.
For `CCOc1cc(C(=S)N2CCOCC2)ccc1OS(=O)(=O)c1ccc(OC)cc1`, the inhibition is 3.51%.
Turning to `C[C@@H]1CN([C@H](C)CO)C(=O)CCCn2nncc2CO[C@H]1CN(C)S(=O)(=O)c1ccc2ccccc2c1`, the inhibition is 12.9%.
